From PubChem BioAssay (NCATS) come the findings set out here.

Results filed as inconclusive are left out. A number with no mark means an inactive call. Activity calls are given as the source filed them. The call rests on the fitted dose curve; in most records, active means well fitted curve in the direction sought with a large enough effect; inconclusive means small, poorly fitted or top-dose-only effect, or another doubt; inactive means no such curve, though single readings can be large; an effect the other way counts as inactive or inconclusive. Where a SMILES comes first, the peptide text is derived from it. Bridges are numbered along the chain shown (N, C = ends). [ ]: non-standard residue; d: D form. hArg = N=C(N)NCCCC[C@H](N)C(=O)O; Mpa = O=C(O)CCS

Test [1] concerns the target Protein phosphatase 1D (Homo sapiens) (UniProt O15297). Nature of the test: RapidFire Mass Spectrometry qHTS Assay for Modulators of WT P53-Induced Phosphatase 1 (WIP1) (AID 1347424).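 Further: amount of dephosphorylated VEPPL-S-QETFS peptide product formed by WIP1; series mostly up to about 63 µM; plate controls were DMSO wells for no effect and GSK830371 inhibitor control at 10 µM for full effect.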 The essentials:
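10 nM WIP1 + cpd, 1 h RT; + 2 uM VEPPL-pS-QETFS, 5 min RT; stop 0.5% formic acid; labelled product standard 1 uM; RapidFire MS. Buffer 50 mM Tris pH 7.5, 30 mM MgCl2, 1 mM TCEP.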
Background: In qHTS, concentration-response curves come from the screen itself.

The target is the same in test [2]. Nature of the test: Rhodamine-PBP qHTS Assay for Modulators of WT P53-Induced Phosphatase 1 (WIP1) (AID 1347425). Further: % of control where 0% means no effect. Summed up:
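WIP1 (5 nM final) was preincubated with compound for 1 hour at room temperature. It then dephosphorylated 10 uM VEPPL-pS-QETFS peptide in Tris-HCl pH 7.5 with 30 mM MgCl2. Released Pi was detected by 10 uM Rh-PBP fluorescence (ex 525/em 598 nm) read at 1-min intervals for 11 min, as delta f1 - f0.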

Test [3] in a line: Primary qHTS for inhibitors of La Crosse Virus (LACV) - induced cell death in SH-SY5Y cells (AID 1508616).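 Further: top concentration of the series differs between compounds; 0% = infected DMSO wells and 100% = uninfected DMSO wells; higher means more rescue of cells from virus-induced death.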 The essentials: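 Protection against LACV-induced cell death is scored in SH-SY5Y cells exposed to compounds and virus (0.01 MOI) for 6 days. Data normalized to virus-infected DMSO wells and virus-free DMSO wells.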
A short description of test [4]: qHTS to identify inhibitors of the type 1 interferon - major histocompatibility complex class I in skeletal muscle: primary screen against the NCATS Mechanism Interrogation Plate v5.0 (MIPE) Libary (AID 1347411).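 Further: plate controls were vehicle for no effect and reference inhibitor for full effect; nearly all actives have a fitted effect of over 65% in size.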 The essentials:
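Luminescence from HiBiT-tagged endogenous HLA-B*08:01 served as the MHC class I read-out. CRISPR-engineered C25cl48 human myoblasts received 4.0 ng/ml IFN-beta plus compound for 24 hrs, with an 11-point, 1:3 series topping at 46 uM final.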

Test [5] deals with Calcium and integrin-binding protein 1 (Homo sapiens) (UniProt Q99828). The experiment in a line: Primary qHTS for Identification of Calcium Integrin Binding Protein 1 (CIB1) Competitor (AID 1508620).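 Further: GST tagged CIB1 binding a fluorescein labelled alphaIIb integrin peptide tracer; top concentration of the series differs between compounds; on the % scale 0 is the no-effect control and ±100 the full control effect.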 The essentials: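 CIB1-GST (1 uM final) and compound incubated 15 min at room temperature before adding FITC-alphaIIb peptide tracer (100 nM final). Competition for binding read by fluorescence polarization (ex 480, em 540) after another 15 min at room temperature.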
Sequence of Calcium and integrin-binding protein 1 (Homo sapiens) (Q99828 whole entry, looked up): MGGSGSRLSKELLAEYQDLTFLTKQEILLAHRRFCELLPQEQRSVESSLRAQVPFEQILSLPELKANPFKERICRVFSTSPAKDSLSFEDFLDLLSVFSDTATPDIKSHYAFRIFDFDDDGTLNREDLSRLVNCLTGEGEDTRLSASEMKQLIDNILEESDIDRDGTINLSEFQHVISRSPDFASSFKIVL

Test [6] in a line: qHTS to identify inhibitors of the type 1 interferon - major histocompatibility complex class I in skeletal muscle: primary screen against the NCATS Pharmaceutical Collection (AID 1347407).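 Further: luminescence of HiBiT knocked into endogenous HLA-B as interferon-induced MHC class I level; on the % scale 0 is the no-effect control and ±100 the full control effect.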 Summed up:
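A qHTS format is used: 8-point, 1:5 compound series with 46 uM top final concentration, applied alongside 4 ng/ml IFN-beta to HLA-B*08:01-HiBiT knock-in myoblasts. Luminescence is measured after 24 h treatment.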

Test [7] is described as follows: Counterscreen qHTS for small molecule stabilizers of the endoplasmic reticulum resident proteome: GLuc-NoTag assay (AID 1508627).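 Further: series mostly up to about 76 µM; 0% = thapsigargin alone and -100% = DMSO vehicle control.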 Summed up:
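Luminescence of Gaussia luciferase secreted into the medium (coelenterazine, 0.07x final, unlysed cells) was the read-out. Human SH-SY5Y neuroblastoma cells constitutively secreting untagged GLuc received compound for 19 h, then 100 nM thapsigargin for 4 h.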

Test [8] in a line: Confirmatory qHTS for small molecule stabilizers of the endoplasmic reticulum resident proteome: Secreted ER Calcium Modulated Protein (SERCaMP) assay (AID 1508628). Further: nearly all actives have a fitted effect of over 40% in size. Further: potency means the concentration at half of the fitted maximal effect. Summed up: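 SH-SY5Y cells stably expressing GLuc-SERCaMP, treated 16 h with compound (primary 1.53, 7.67, 38.3 uM; confirmation 11 concentrations, up to 76.6 uM), then 100 nM thapsigargin for 4 h. Secreted Gaussia luciferase in medium read by coelenterazine luminescence.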

Test [9] in a line: Cell Viability qHTS for small molecule stabilizers of the endoplasmic reticulum resident proteome (AID 1508629).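 Further: human SH-SY5Y neuroblastoma cells carrying the GLuc-SERCaMP reporter; compound exposure about 46 h in total before the viability read; on the % scale 0 is the no-effect control and ±100 the full control effect.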 Particulars: cell viability counter-screen, 100 nM thapsigargin for final 4 h.

Sequence of Protein phosphatase 1D (Homo sapiens) (O15297 whole entry, looked up): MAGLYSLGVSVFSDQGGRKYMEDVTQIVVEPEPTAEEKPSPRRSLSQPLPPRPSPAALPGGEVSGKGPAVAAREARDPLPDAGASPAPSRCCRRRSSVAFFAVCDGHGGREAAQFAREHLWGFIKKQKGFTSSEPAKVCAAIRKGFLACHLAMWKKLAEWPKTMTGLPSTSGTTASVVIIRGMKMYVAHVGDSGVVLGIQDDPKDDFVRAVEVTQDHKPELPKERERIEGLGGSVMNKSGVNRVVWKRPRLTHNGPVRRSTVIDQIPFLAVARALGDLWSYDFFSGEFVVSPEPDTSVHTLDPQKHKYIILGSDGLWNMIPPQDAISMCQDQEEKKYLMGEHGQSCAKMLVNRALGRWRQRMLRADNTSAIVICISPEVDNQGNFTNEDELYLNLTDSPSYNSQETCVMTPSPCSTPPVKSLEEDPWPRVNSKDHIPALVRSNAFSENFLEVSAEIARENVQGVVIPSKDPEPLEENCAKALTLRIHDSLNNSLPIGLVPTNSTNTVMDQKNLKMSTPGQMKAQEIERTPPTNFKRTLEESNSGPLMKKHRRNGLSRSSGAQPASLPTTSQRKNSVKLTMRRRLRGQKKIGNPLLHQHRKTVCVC

On to `CN1C[C@@H]2C[C@H]1CN2c1cc2c(cc1F)c(=O)c(C(=O)O)cn2C1CC1`, for which the outcome in test [1], in [2] and in test [3] was inactive.
In the case of `OCCN1C[C@H](O)[C@@H](O)[C@H](O)[C@H]1CO`, the call in test [4], in test [1], in test [2], in test [3] and in test [5] was inactive.
Turning to `O=C1c2cccc(O)c2C(=O)c2c(O)cccc21`, the call in test [1], in [2] and in test [3] was inactive.
For the compound `CC(C)CCOC(=O)c1ccc(N(C)C)cc1`, the compound was classed as inactive in test [6], in test [2], in [3] and in [5].
Take `O=C(O)CCC(=O)O`: the result in [1], in [2] and in test [3] was inactive.
As to `CN1C(C)(C)CCCC1(C)C`, the compound was called inactive in test [6], in test [2], in [3] and in [5].
As for `Cn1c(=O)c2c(ncn2CCO)n(C)c1=O`, the call in test [6], in test [2], in [3] and in test [5] was inactive.
Take `Cc1ccc2c(c1)c1c3n2CCNC3CCC1` (centres undefined): the call in [6], in test [2], in test [3], in test [5] and in test [7] was inactive. The Potency entry in [8] is “inactive”.
In the case of `CCCCCCCCCCOc1cc2c(=O)c(C(=O)OCC)c[nH]c2cc1OCC`, the activity change, negative = inhibition in test [6] was 0.347% [at 3.83 µM]; in [5] it was 6.25% [at 12.4 µM]. For the same compound, the activity change in test [3] is 5.38% [at 0.431 µM].
Take `CC(=O)NS(=O)(=O)c1ccc(N)cc1`: the compound was classed as inactive in test [6], in [2], in test [3] and in test [5].
Consider `Cc1cccc(Nc2ccccc2C(=O)O)c1C`, for which the outcome in test [6], in [3] and in [5] was inactive.
Regarding `CNc1c2c(nn1C)CCCC2`, the compound was classed as inactive in test [6], in test [2], in test [3] and in test [5].
Turning to `CC1CC(OC(=O)c2ccccc2O)CC(C)(C)C1` (centres undefined), the call in [6], in [2], in [3] and in test [5] was inactive.
With `CC(C)CCCC(C)CCCC(C)CCCCC(C)CCCC(C)CCCC(C)C` (centres undefined), the call in [6], in test [2], in [3] and in test [5] was inactive.
Take `CN(C(=O)c1c(O)c2ccccc2n(C)c1=O)c1ccccc1`: the call in test [4], in test [1], in [3] and in [5] was inactive.
On to `NC(=O)CC[C@@H](N)C(=O)O`, for which the result in [6], in test [3] and in test [5] was inactive.
Regarding `CC(=O)SC[C@@H](Cc1ccccc1)C(=O)NCC(=O)OCc1ccccc1`, the call in test [6], in test [3] and in test [5] was inactive.
For the compound `CCCCCCCC(=O)OCC(COC(=O)CCCCCCC)OC(=O)CCCCCCC`, the compound was called inactive in [6], in [2], in test [3] and in test [5].
For the compound `COc1ccc(Cc2cnc(N)nc2N)cc1OC`, the compound was classed as inactive in test [6], in [3] and in [5].
As to `CCCC(O)C(CC)CO` (centres undefined), the call in [6], in test [2], in test [3], in test [5] and in test [7] was inactive. In addition, in test [8], the Potency entry is “inactive”. Moreover, in test [9], the max response is 29.3%.
As to `CCCCCCCCCCCCCCCCC(C(=O)O)C(O)(CC(=O)O)C(=O)O` (centres undefined), the call in test [6], in test [2], in [3] and in test [5] was inactive.
For `CC(C)NC[C@@H](O)COc1ccc(CC(N)=O)cc1`, the outcome in test [1], in [2], in test [3] and in [5] was inactive.
Consider `Cc1c(NC(C)C)c(=O)n(-c2ccccc2)n1C`, for which the call in test [2], in [3] and in test [5] was inactive.
In the case of `Cc1c(NC(=O)c2cccnc2)c(=O)n(-c2ccccc2)n1C`, the compound was classed as inactive in [1], in test [2], in [3] and in test [5].
Take `O=C(O)c1ccccc1OP(=O)(O)O`: the compound was called inactive in [1], in [3] and in [5].
As for `NCC1CCC(C(=O)Oc2ccc(CCC(=O)O)cc2)CC1` (centres undefined), the call in test [1], in [2], in test [3] and in test [5] was inactive.
Turning to `CCCCC1(COC(=O)CCC(=O)O)C(=O)N(c2ccccc2)N(c2ccccc2)C1=O`, the call in test [1], in test [2], in test [3] and in test [5] was inactive.
Take `CC(=O)Nc1ccccc1`: the outcome in [1], in test [2], in test [3] and in [5] was inactive.
Take `CCOc1ccccc1O[C@H](c1ccccc1)[C@H]1CNCCO1`: the compound was called inactive in test [1], in [2], in test [3] and in test [5]. Further, in test [8], the Potency is 22.4 µM (active). Moreover, the max response in test [9] was 9.87%.
On to `Cn1c([N+](=O)[O-])cnc1COC(N)=O`, for which the outcome in test [2], in test [3] and in test [5] was inactive.
As to `C[C@H]1COc2c(C3(N)CC3)c(F)cc3c(=O)c(C(=O)O)cn1c23`, the compound was classed as inactive in test [1], in test [2], in test [3] and in test [5].
For the compound `NCc1ccc(S(N)(=O)=O)cc1`, the compound was called inactive in [1] and in test [3].
Take `CC(=O)[C@@]1(O)CC[C@H]2[C@@H]3C[C@H](C)C4=CC(=O)C=C[C@]4(C)[C@@]3(F)[C@@H](O)C[C@@]21C`: the result in test [1], in test [2], in test [3] and in [5] was inactive.
Regarding `c1ccc2[nH]ccc2c1`, the outcome in [2], in test [3] and in [5] was inactive.
On to `Cc1cc(NC(=O)C2=C(O)c3ccccc3S(=O)(=O)N2C)no1`, for which the compound was classed as inactive in test [1], in [2], in [3] and in [5].
Regarding `C/C(=C(\CCO)SS/C(CCO)=C(\C)N(C=O)Cc1cnc(C)nc1N)N(C=O)Cc1cnc(C)nc1N`, the outcome in test [1], in [2], in test [3] and in test [5] was inactive.
As to `COc1ccccc1OCC(O)CO` (centres undefined), the outcome in test [1], in test [3] and in test [5] was inactive.
As for `NC(=O)[C@@H]1CSSCCC(=O)N[C@@H](CCCCN=C(N)N)C(=O)NCC(=O)N[C@@H](CC(=O)O)C(=O)N[C@@H](Cc2c[nH]c3ccccc23)C(=O)N2CCC[C@H]2C(=O)N1` ([Mpa][hArg]GDWPC-NH2; disulfide 1-7), the compound was classed as inactive in test [1], in [3] and in [5].
